Measurements reported in PubChem BioAssay (Tox21).
Where “and” joins values, the source holds several entries; their conditions need not be identical. Equal values may be shown once. Results filed as inconclusive are left out. Where a structure was tested more than once in an assay, its records may differ in their call. Calls of active or inactive are those of the source. Unless noted, the call rests on the fitted dose curve; in most records, active means well fitted curve in the direction sought with a large enough effect in the repeat runs; inconclusive means weak or mixed curves; inactive means no such curve, though single readings can be large; an effect the other way counts as inactive or inconclusive.

Key:
[1] = qHTS assay to identify small molecule agonists of the hypoxia (HIF-1) signaling pathway - cell viability counter screen (AID 1224844; calls by dose curve; further: nearly all actives have a fitted effect of over 50% in size; further: potency means the concentration at half of the fitted maximal effect)
Procedure, shortened: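 HRE-bla ME-180 cells, 2,000/well in 0.5% dialyzed FBS medium, treated 17 h at 37C with compounds. Viability read in the same wells as the bla reporter, by CellTiter-Glo luminescence after 30 min at room temperature.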

[2] = qHTS assay to identify small molecule agonists of H2AX (AID 1224845; active means well fitted activation curve with a large enough effect in the signal ratio in the repeat runs, not every such curve was filed as active; the % refers to the signal ratio; further: potency means the concentration at half of the fitted maximal effect)
Procedure, shortened: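 Wild-type CHO-K1 cells plated overnight, then exposed 3 hr at 37C to compounds at 15 concentrations (0.76% DMSO). Lysed, then HTRF anti-pH2AX(S139)-cryptate/anti-H2AX-d2 detection after 24 hr at room temperature; emissions 665 and 620 nm.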

[3] = qHTS assay to identify small molecule agonists of the hypoxia (HIF-1) signaling pathway (AID 1224846; active means well fitted activation curve with a large enough effect in the signal ratio in the repeat runs, not every such curve was filed as active; the % refers to the signal ratio)
Procedure, shortened: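 HRE-bla ME-180 beta-lactamase reporter cells in medium with 0.5% dialyzed FBS, pre-incubated 5 h then exposed to compounds 17 h at 37C, 5% CO2; reporter induction read with CCF4-AM FRET substrate.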

[4] = qHTS assay to identify small molecule antagonists of the estrogen related receptor (ERR) signaling pathway from Tox21 library (AID 1224848); further: nearly all actives have a fitted effect of over 50% in size; further: potency means the concentration at half of the fitted maximal effect
Procedure, shortened: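 Screening used an ERR reporter line supplied by NTP, exposed for 18 h at 37 C to library compounds delivered in DMSO. Signal was luciferase luminescence developed with ONE-Glo at room temperature for 30 min.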

[5] = qHTS assay to identify small molecule agonists of the estrogen related receptor (ERR) signaling pathway from Tox21 library (AID 1224849; calls by dose curve; further: nearly all actives have a fitted effect of over 15% in size); conditions: ERR reporter cell line, ONE-Glo luciferase, 18 h
Procedure, shortened: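 ERR reporter cells (NTP line) pre-incubated 6 hours at 37 C, then exposed to compounds for 18 hours at 37 C. ONE-Glo luciferase luminescence was read after 30 minutes at room temperature.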

[6] = qHTS RealTime-Glo MT Cell Viability Assay in HEK293 cells - 32 hour (AID 1224868); further: nearly all actives have a fitted effect of over 50% in size; further: potency means the concentration at half of the fitted maximal effect
Procedure, shortened: (§1)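 Homogeneous bioluminescent viability format in HEK293 cells (600 cells/well). Following 5 h at 37 C/5% CO2, 23 nL compound was pintooled; the signal was measured repeatedly during 40 h incubation.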

[7] = A CellTox Green Cytotoxicity Assay to monitor cytotoxicity in HEK293 cells - 0 hour (AID 1224869); further: nearly all actives have a fitted effect of over 50% in size
Procedure, shortened: (§2)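 HEK293 cells, 600/well, were preincubated 5 hours and then exposed to compounds at 37 C for up to 40 hours. A cell-impermeant cyanine dye staining dead-cell DNA was read by fluorescence at 0, 8, 16, 24, 32 and 40 h time points.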

[8] = qHTS RealTime-Glo MT Cell Viability Assay in HepG2 cells - 40 hour (AID 1224870); further: nearly all actives have a fitted effect of over 50% in size; further: potency means the concentration at half of the fitted maximal effect
Procedure, shortened: (§3)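 HepG2 cells mixed with RealTime-Glo MT reagents (NanoLuc plus cell-permeant prosubstrate) were seeded at 600 cells/well, incubated 5 h at 37 C/5% CO2, then pinned with compounds in DMSO; nonlytic luminescence tracked viability during 40 h treatment.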

[9] = A CellTox Green Cytotoxicity Assay to monitor cytotoxicity in HEK293 cells - 40 hour (AID 1224871); further: nearly all actives have a fitted effect of over 45% in size; further: potency means the concentration at half of the fitted maximal effect
Procedure, shortened: as §2

[10] = qHTS RealTime-Glo MT Cell Viability Assay in HEK293 cells - 16 hour (AID 1224872); further: nearly all actives have a fitted effect of over 50% in size; further: potency means the concentration at half of the fitted maximal effect
Procedure, shortened: as §1

[11] = qHTS RealTime-Glo MT Cell Viability Assay in HEK293 cells - 40 hour (AID 1224874); conditions: RealTime-Glo luminescence; max response: stronger effect = lower value; further: nearly all actives have a fitted effect of over 50% in size; further: potency means the concentration at half of the fitted maximal effect
Procedure, shortened: (§4)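 600 cells/well were plated with the nonlytic NanoLuc/prosubstrate reagent, pre-incubated 5 h, then given 23 nL of compound in DMSO. Incubation at 37 C for 40 h, with luminescence from viable-cell-reduced substrate read repeatedly from 0 h.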

[12] = qHTS RealTime-Glo MT Cell Viability Assay in HepG2 cells - 32 hour (AID 1224877); further: nearly all actives have a fitted effect of over 55% in size; further: potency means the concentration at half of the fitted maximal effect
Procedure, shortened: (§5)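 Cell number in HepG2 cultures estimated from NanoLuc luminescence generated by metabolic reduction of a prosubstrate by living cells. The homogeneous, nonlytic format allowed repeated reads at 0, 8, 16, 24, 32 and 40 h of compound exposure.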

[13] = A CellTox Green Cytotoxicity Assay to monitor cytotoxicity in HepG2 cells - 24 hour (AID 1224878); further: nearly all actives have a fitted effect of over 45% in size; further: potency means the concentration at half of the fitted maximal effect
Procedure, shortened: (§6)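 HepG2 cells, 600/well, preincubated 5 h with CellTox Green dye, then exposed to Tox21 compounds in DMSO at 37 C for up to 40 h. Dead-cell DNA fluorescence read at the indicated time point.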

[14] = A CellTox Green Cytotoxicity Assay to monitor cytotoxicity in HepG2 cells - 40 hour (AID 1224879); further: nearly all actives have a fitted effect of over 40% in size; further: potency means the concentration at half of the fitted maximal effect
Procedure, shortened: as §6

[15] = qHTS assay to identify small molecule agonists of H2AX - cell viability counter screen (AID 1224847; calls by dose curve; further: nearly all actives have a fitted effect of over 30% in size; further: potency means the concentration at half of the fitted maximal effect)
Procedure, shortened: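 CHO-K1 cells plated overnight at 37C, then exposed 3 h at 37C to compounds at 15 concentrations (0.76% DMSO final). Viability by CellTiter-Glo luminescence after 30 min at room temperature.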

[16] = A CellTox Green Cytotoxicity Assay to monitor cytotoxicity in HEK293 cells - 24 hour (AID 1224875); further: nearly all actives have a fitted effect of over 45% in size; further: potency means the concentration at half of the fitted maximal effect
Procedure, shortened: as §2

[17] = A CellTox Green Cytotoxicity Assay to monitor cytotoxicity in HepG2 cells - 16 hour (AID 1224876); further: nearly all actives have a fitted effect of over 45% in size; further: potency means the concentration at half of the fitted maximal effect
Procedure, shortened: as §6

[18] = qHTS RealTime-Glo MT Cell Viability Assay in HepG2 cells - 24 hour (AID 1224867); further: nearly all actives have a fitted effect of over 50% in size; further: potency means the concentration at half of the fitted maximal effect
Procedure, shortened: as §5

[19] = qHTS RealTime-Glo MT Cell Viability Assay in HEK293 cells - 0 hour (AID 1224880)
Procedure, shortened: as §4

[20] = qHTS RealTime-Glo MT Cell Viability Assay in HepG2 cells - 8 hour (AID 1224873); further: nearly all actives have a fitted effect of over 55% in size; further: potency means the concentration at half of the fitted maximal effect
Procedure, shortened: as §3
On the % scale 0 is the no-effect control and ±100 the full control effect.

COc1ccc(C=O)cc1OC
inactive: Potency [1] | Potency [2] | outcome [3] | Potency [4] | activity change, positive = activation ([5]; at 92.4 µM (top of the series)) -3.94% and -4.02% | Potency [6] | Potency [7] | Potency [8] | Potency [9] | Potency [10] | max response [11] 1.59% and -6.52% | Potency [12] | Potency [13] | Potency [14]

ClC(Cl)=C(Cl)C(Cl)=C(Cl)Cl
inactive: Potency [1] | Potency [2] | outcome [3] | Potency [15] | Potency [6] | Potency [7] | Potency [8] | Potency [9] | Potency [10] | max response [11] 3.65% and 8.28% | Potency [16] | Potency [17] | Potency [12] | Potency [13] | Potency [14]

COP(=S)(OC)SCn1nnc2ccccc2c1=O
inactive: Potency [1] | Potency [2] | outcome [3] | activity change, positive = activation ([5]; at 92.4 µM (top of the series)) -43.4% and -47.5% | Potency [18] | Potency [7] | Potency [8] | Potency [9] | Potency [16] | Potency [17] | Potency [12] | Potency [13] | Potency [14] | Potency [19]
active: Potency [4] 53.4 µM and 61.1 µM | Potency [11] 48 µM

N#Cc1nn(-c2c(Cl)cc(C(F)(F)F)cc2Cl)c(N)c1S(=O)C(F)(F)F (configuration not stated)
active: Potency [4] 5.48 µM and 11.9 µM | Potency [6] 22 µM | Potency [10] 22 µM and 21.3 µM | Potency [11] 24.7 µM
inactive: Potency [1] | Potency [2] | outcome [3] | activity change, positive = activation ([5]; at 42.5 µM (top of the series)) -52.7% | activity change, positive = activation ([5]; at 92.4 µM (top of the series)) -58.7% | Potency [7] | Potency [8] | Potency [9] | Potency [20] | Potency [16] | Potency [17] | Potency [12] | Potency [13] | Potency [14]

CCOP(=S)(OCC)SCn1c(=O)oc2cc(Cl)ccc21
inactive: Potency [1] | Potency [2] | outcome [3] | Potency [18] | Potency [7] | Potency [8] | Potency [9] | Potency [20] | Potency [12] | Potency [13] | Potency [14] | Potency [19]
active: Potency [6] 29.5 µM | Potency [10] 26.3 µM and 19.5 µM | Potency [11] 29.5 µM

Clc1ccc(C(Cl)(Cl)Cl)cc1
inactive: Potency [1] | Potency [2] | outcome [3] | Potency [4] | activity change, positive = activation ([5]; at 92.4 µM (top of the series)) -5.48% and 0.497% | Potency [6] | Potency [7] | Potency [8] | Potency [9] | Potency [10] | max response [11] -12.2% and -12.9% | Potency [16] | Potency [12] | Potency [13] | Potency [14] | Potency [19]

CCCCCCCCCc1ccc(O)cc1
44.1 µM (active) and inactive: Potency [9]
inactive: Potency [7] | Potency [8] | Potency [20] | Potency [12] | Potency [19]
active: Potency [1] 39.3 µM and 54.9 µM | Potency [2] 102 µM and 101 µM | Potency [6] 9.87 µM and 5.49 µM | Potency [10] 6.99 µM and 4.36 µM | Potency [11] 11.1 µM and 6.92 µM | Potency [13] 44.1 µM and 38.9 µM | Potency [14] 24.8 µM

[Cl-].[Cl-].[Cl-].[Fe+3]
inactive: Potency [1] | Potency [2] | outcome [3] | Potency [6] | Potency [7] | Potency [8] | Potency [9] | Potency [10] | Potency [20] | max response [11] 0.374% | Potency [16] | Potency [17] | Potency [12] | Potency [13] | Potency [14] | Potency [19]

CC(C)(c1ccc(OCC2CO2)cc1)c1ccc(OCC2CO2)cc1 (configuration not stated)
inactive: Potency [2] | outcome [3] | activity change, positive = activation ([5]; at 92.4 µM (top of the series)) -61.1% and -21.3% | Potency [6] | Potency [7] | Potency [8] | Potency [9] | Potency [10] | Potency [20] | max response [11] -0.153% | Potency [16] | Potency [12] | Potency [13] | Potency [14]
active: Potency [4] 61.9 µM

CC(C)(c1ccccc1)c1ccc(O)c(C(C)(C)c2ccccc2)c1
inactive: activity change, positive = activation ([5]; at 92.4 µM (top of the series)) -71.4% and -64.9% | Potency [7] | Potency [19]
active: Potency [1] 21.7 µM and 21.9 µM | Potency [2] 39.7 µM | Potency [15] 28.1 µM and 56.6 µM | Potency [4] 42.9 µM and 48.6 µM | Potency [18] 54.4 µM and 43.6 µM | Potency [6] 19.3 µM and 30.9 µM | Potency [8] 49 µM | Potency [9] 24.3 µM and 43.6 µM | Potency [10] 21.7 µM and 43.6 µM | Potency [20] 48.5 µM and 38.9 µM | Potency [11] 17.2 µM and 43.6 µM | Potency [16] 43.2 µM and 49 µM | Potency [17] 48.5 µM and 43.6 µM | Potency [12] 49 µM | Potency [13] 48.5 µM and 43.6 µM | Potency [14] 54.4 µM and 43.6 µM

CC1(C)Cc2cccc(O)c2O1
inactive: Potency [1] | Potency [2] | outcome [3] | Potency [18] | Potency [6] | Potency [7] | Potency [8] | Potency [9] | Potency [10] | max response [11] 1.32% and -0.986% | Potency [17] | Potency [12] | Potency [13] | Potency [14] | Potency [19]
